PubChem BioAssay (Tox21)
Results filed as inconclusive are left out. A number with no mark means an inactive call. Calls come from the whole dose curve; as a rule, active = well fitted cell-killing curve with a large enough effect in the repeat runs; inconclusive = weak or mixed curves, or effect the other way; inactive = flat fitted curve, though single readings scatter.

Experiment: qHTS assay to identify small molecule antagonists of the retinoid acid receptor (RAR) signaling pathway - cell viability counter screen (AID 1159551); note: nearly all actives have a fitted effect of over 35% in size
Settings: C3RL4 cells viability, ATP luminescence (CellTiter-Glo), 6 h; series mostly up to 92.4 µM; activity change, negative = cytotoxicity: at the top concentration
Source text: U.S. Tox21 Program National Center for Advancing Translational Sciences [NCATS] NIH Chemical Genomics Center [NCGC] U.S. Environmental Protection Agency [EPA] National Institutes of Environmental Health Sciences [NIEHS] National Toxicology Program [NTP] U.S. Food and Drug Administration [FDA] Tox21 Assay Overview: All-trans Retinoic acid (atRA) is the potent natural metabolite of retinol and plays an important role in normal embryonic development and maintenance of cellular phenotype in adult animals. atRA is the activating ligand for the retinoic acid receptors (RARs) which form heterodimers with retinoid X receptors (RXRs) on the retinoic acid response element (RARE). Through activation of the RAR/RXRs nuclear receptors, atRA regulates the transcription of a large number of protein-coding genes and regulatory RNAs. Intracellular levels of atRA are controlled by the retinol signaling pathway (RSP) that regulates the biosynthesis and catabolism of atRA to maintain physiological levels. Chemicals that interfere with the RSP can cause abnormal intracellular levels of atRA and therefore are potential developmental toxicants. To assess compounds for the potential adverse effect on embryonic development through interfering with retinol signaling, a cell-based RARE luciferase reporter gene assay was used. C3RL4 cell line (OARSA/CFSAN/FDA, Laurel, MD) was used to screen Tox21 10K compound library for identifying inhibitors of the RSP. Also cytotoxicity was assessed by determining the viability of cells based on the quantitation of ATP.
Tox21 Assay Protocol Summary: C3RL4 cells were seeded at 1,000/well in 4 uL of assay medium into white solid 1,536-well tissue culture plates (Greiner Bio-One North America Inc. Monroe, NC) using a Multidrop Combi (Thermo Scientific, Waltham, MA) dispenser. After incubation at 37 C and 5% CO2 for an overnight, 23 nL of compounds dissolved in DMSO, positive control or DMSO only were transferred by a Pintool station (Kalypsys, San Diego, CA). One ul of 1 uM (final concentration) of Retinol was added right after the compound addition by using a Flying Reagent Dispenser (FRD) (Aurora Discovery, San Diego, CA). After 6 hr incubation at 37 C and 5% CO2, 5 uL of CellTiter-Glo reagent (Promega Corporation, Madison, WI) was added to each assay plate using an FRD. Luminescence was quantified on a ViewLux plate reader (PerkinElmer, Waltham, MA) after 30 min incubation at room temperature.
% is set by controls: 0 for no effect and ±100 for the full control effect.

Row | Structure (SMILES) | activity change, negative = cytotoxicity
1 | O=C(O)CCSCCC(=O)O | 2.3%
2 | CCCCCCCCCCCCSC | 2.11%
3 | CCN[C@@H]1C[C@H](N)[C@@H](OC2OC(CN)=CCC2N)[C@H](O)[C@H]1O[C@H]1OC[C@](C)(O)[C@H](NC)[C@H]1O (stereo not given in full) | 2.69% [at 0.349 µM]
4 | CCCCCCCCN1CCCC1=O | 0.534%
5 | Nc1ccn([C@@H]2O[C@H](CO)[C@@H](O)C2(F)F)c(=O)n1 | 1.42% [at 42.5 µM]
6 | O=C(O)CNC(=O)c1ccccc1 | 2.67% [at 42.5 µM]
7 | CCN(Cc1ccccc1)c1ccccc1 | -1.38%
8 | C=COCC1CCC(COC=C)CC1 (stereo not given) | 3.6%
9 | C=CC(=O)OCCCl | 1.92%
10 | Nc1ccn([C@@H]2O[C@H](CO)[C@@H](O)C2O)c(=O)n1 (stereo not given in full) | 6.85%
11 | CC1=NS(=O)(=O)c2cc(Cl)ccc2N1 | 0.647% [at 42.5 µM]
12 | COc1ccccc1OCC1CNC(=O)O1 (stereo not given) | 4.48% [at 42.5 µM]
13 | CO/N=C(\C(=O)N[C@@H]1C(=O)N2C(C(=O)O)=C(CSc3nc(=O)c(O)nn3C)CS[C@H]12)c1csc(N)n1 | -1.36% [at 42.5 µM]
14 | C=C[Si](OC(C)=O)(OC(C)=O)OC(C)=O | 2.25%
15 | CC(C)NNC(=O)c1ccncc1 | 0.709% [at 42.5 µM]
16 | O=C(O)c1cn(C2CC2)c2cc(N3CCNCC3)c(F)cc2c1=O | 1.76% [at 42.5 µM]
17 | CCOc1ccc2nc(S(N)(=O)=O)sc2c1 | -1.01% [at 42.5 µM]
18 | CC1=C(C/C=C(\C)CCC[C@H](C)CCC[C@H](C)CCCC(C)C)C(=O)c2ccccc2C1=O | -1.18% [at 42.5 µM]
19 | CCCCCC(=O)OCCc1ccccc1 | 0.219%
20 | CNCC(O)c1ccc(O)c(O)c1 (stereo not given) | 0.11% [at 42.5 µM]

Row | Structure (SMILES) | activity change, negative = cytotoxicity
21 | CC(C)(C)C(=O)c1ccccc1 | -0.292%
22 | CCC(C)(CCCC(C)C)OC(C)=O (stereo not given) | 2.45%
23 | CN(C)CCN(C)CCN(C)C | 0.211%
24 | CC(CO)(CO)[N+](=O)[O-] | 3.06%
25 | CC(C)(C#N)Nc1nc(Cl)nc(NC2CC2)n1 | -1.04%
26 | C=CC(C)(CCC=C(C)C)OC(=O)CC (stereo not given) | 3.66%
27 | C[C@H]1C[C@H]2[C@@H]3CCC4=CC(=O)C=C[C@]4(C)[C@H]3C(=O)C[C@]2(C)[C@@]1(O)C(=O)CO | -0.0814% [at 42.5 µM]
28 | CC(C)(C)OC(=O)c1cccc(N)c1 | -1.09%
29 | CC(C#N)(CCC(=O)O)N=NC(C)(C#N)CCC(=O)O (stereo not given) | 2.9%
30 | CC[N+](CC)(CC(=O)Nc1c(C)cccc1C)Cc1ccccc1 (tested in a mixture with another compound) | -0.548% [at 42.5 µM]
31 | CCCn1cc[n+](C)c1C | 2.12%
32 | Cc1cc(C)c(N=Nc2c(O)c(S(=O)(=O)O)cc3cc(S(=O)(=O)O)ccc23)cc1C | 0.446% [at 8.39 µM]
33 | CCCCN1C=CN(C)C1 | 1.26% [at 19 µM]
34 | CC(=O)c1cnccn1 | 0.771%
35 | CO[C@@]1(NC(=O)C(C(=O)O)c2ccc(O)cc2)C(=O)N2C(C(=O)O)=C(CSc3nnnn3C)CO[C@@H]21 (stereo not given in full) | -0.0507% [at 42.5 µM]
36 | CN1C(C)(C)CC(O)CC1(C)C | 0%
37 | Cc1ccccc1N=C(N)N=C(N)N | 4.42%
38 | COc1cc(C(=O)OC(COCCC(C)C)CN2CCOCC2)cc(OC)c1OC (stereo not given) | 1.89% [at 42.5 µM]
39 | CC(C)(C)c1ccc(-c2ccc(C(C)(C)C)cc2)cc1 | -1.58%
40 | CCCC[N+](C)(CCCC)CCCC | 0.992%
